Results reported in PubChem BioAssay (NCI).
The panel holds about 83,000 compounds, 20% with a hit somewhere; the sample as a whole holds those more often.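 Growth was measured after 48 h exposure to one concentration of compound in 96-well plates. Values under 10 count as active.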 Values without a mark were called inactive. The source made the active and inactive calls.

Tests used:
Test in all cases: NCI-60 one-dose screen, 48 h (100 = growth as untreated, 0 = no growth, -100 = all killed)
Details in all cases: 10 µM unless noted
[1] = test system: DU-145 prostate
[2] = test system: K-562 leukemia
[3] = test system: MALME-3M melanoma
[4] = test system: MDA-MB-231 breast
[5] = test system: RXF 393 renal
[6] = test system: SF-268 CNS
[7] = test system: SF-295 CNS
[8] = test system: SF-539 CNS
[9] = test system: UACC-257 melanoma
[10] = test system: HCT-15 colon
[11] = test system: HT29 colon
[12] = test system: SNB-75 CNS
[13] = test system: SNB-19 CNS
[14] = test system: U251 CNS
[15] = test system: PC-3 prostate
[16] = test system: SK-MEL-5 melanoma
[17] = test system: UACC-62 melanoma
[18] = test system: LOX IMVI melanoma
[19] = test system: SK-MEL-28 melanoma
[20] = test system: M14 melanoma

Row | SMILES | growth [1] | growth [2] | growth [3] | growth [4] | growth [5] | growth [6] | growth [7] | growth [8] | growth [9] | growth [10] | growth [11] | growth [12] | growth [13] | growth [14] | growth [15] | growth [16] | growth [17] | growth [18] | growth [19] | growth [20]
1 | N#Cc1cc(-c2nc3ccccc3s2)c(=O)n(NS(=O)(=O)c2ccccc2)c1N | 116% | 104% | 112% | 91% | 113% | 97.4% | 111% | 100% | 111% | 108% | 107% | 73.1% | 103% | 102% | 102% | 101% | 97.1% | 99.4% | 121% | 
2 | CCCCN1C=CCN(CCCC)C1 | 71.8% |  | -22.1% (active) | 75.2% | 113% | 58% | 55.6% | 78.6% | 10.8% | 90.2% | 49.2% | 66.8% | 31.1% | 22.4% | 32.4% | -6.08% (active) | 24.5% | 68.8% |  | 46%
3 | O=C1c2ccc3c4c(ccc(c24)C(=O)N1CCCNCc1ccccc1Cl)C(=O)N(CCCNCc1ccccc1Cl)C3=O | -86.5% (active) | -38.2% (active) | -72.9% (active) | 16.7% | -94.2% (active) | -30.2% (active) | -52.2% (active) | -67.6% (active) | -90.6% (active) | -46% (active) | -42.5% (active) | -97.9% (active) | -76.9% (active) |  | -37.7% (active) | -96.6% (active) | -59.5% (active) | -53.7% (active) | -92.2% (active) | 
4 | COc1ccc(-c2nc3sccn3c2/C=C/C(=O)c2ccc3c(c2)OCO3)cc1 | 113% |  | 84.6% | 76.3% | 117% | 100% | 97.1% | 84.6% | 95.8% | 59.3% | 85% | 72.3% | 80.6% | 55.1% | 58.6% | 78.7% | 57.2% | 38.4% |  | 103%
5 | COC(=O)c1ccc2c(c1)[n+](=O)c(C(C)=O)c(C(F)(F)F)n2[O-] | 1.28% (active) |  | -26.4% (active) | -4.69% (active) | -20.1% (active) | -24.8% (active) | -45.7% (active) | -45.8% (active) | -30.3% (active) | -77.5% (active) | -56% (active) | -20.5% (active) | -6.44% (active) | -72.2% (active) | -58.1% (active) | -100% (active) | -32.7% (active) | -95.3% (active) |  | -23.5% (active)
6 | CC1=CCC(OC(=O)C(C)(O)CCC(O)(C(=O)OC2(C)C=CC(O)(C(C)C)CC2)C(C)C)(C(C)C)CC1 (stereo not drawn) | 113% | 105% | 97.2% | 100% | 98.5% | 101% | 101% | 103% | 106% | 103% | 104% | 92.5% | 102% | 98.3% | 113% | 101% | 98.1% | 101% | 114% | 
7 | Oc1c(Cl)cc(Cl)c(Cl)c1CNCCNCc1c(O)c(Cl)cc(Cl)c1Cl | 45.9% | 10.3% | 13.4% | 35.5% | 28.2% | 25% | 18.3% | -9.34% (active) | 4.63% (active) | 25.1% | 26.8% | 51.9% | 15.9% | 10.1% | 44.4% | -1.48% (active) | -13.3% (active) | 6.53% (active) | 21.4% | 
8 | COc1cc2oc(-c3cccc(C(=O)Nc4ccc(Br)cc4)c3)cc(=O)c2c(OC)c1OC | 57.6% | 48.9% | 80.9% | 30.8% | -2.47% (active) | 61.8% | 52.9% | 65% | 80.1% | 40.2% | 39.5% | 81.7% | 80.9% | 65.7% | 53.1% | 56.3% | 63.7% | -20.9% (active) | 35.7% | 
9 | N#CC1C(C#N)C(C(=O)c2ccc(Br)cc2)N2c3ccccc3C=CC12 (stereo not drawn) | 91.9% | 24.4% | 67.3% | 57.6% | 74.5% | 78.5% | 89.1% | 89.3% | 98.9% | 23.7% | 37.4% | 12% | 80.4% |  |  | 61.3% | 63% | 78.7% | 95.7% | 75.3%
10 | O=C(CCN1CCCC1)Nc1ccc2c(Nc3ccc(Br)cc3)c3ccccc3nc2c1 | -70.8% (active) | -43.1% (active) | -86.2% (active) | -49.4% (active) | 47% | -7.83% (active) | 46.3% | -67.9% (active) | -48.4% (active) | -73.9% (active) | 1.67% (active) | 37.3% | -0.557% (active) | -51% (active) | 4.09% (active) | 31.7% | 77.8% | -92.4% (active) | -28.6% (active) | 
11 | COC(=O)C1=C(C(=O)ON)[C@@H]2C=C[C@@]1([C@@H](Cc1ccccc1)Nc1ccccc1)O2 | 80% | -9.92% (active) | -68.8% (active) | 106% | 91.1% | 93.9% | 105% | 93.8% | 94.8% | -47.6% (active) | 57.7% | 108% | 104% | 92.2% | 101% | 101% | 90% | 77.7% | 73.3% | 
12 | N/C(=N\C(N)=N\c1nc2ccccc2s1)c1cccc(Cl)c1 | 89.6% | 72.8% | 102% | 73.7% | 115% | 83.6% | 12% | 99.2% | 113% | 32.1% | 95.1% | 95.2% | 97.1% | 48.3% | 45% | 104% | 86.2% | 44.1% | 104% | 
13 | O=C1c2ccc3c4c(ccc(c24)C(=O)N1CCCNCc1ccccc1F)C(=O)N(CCCNCc1ccccc1F)C3=O | -91.9% (active) | -28.2% (active) | -72.2% (active) | -7.55% (active) | -87.9% (active) | -65.1% (active) | -67.7% (active) | -65.5% (active) | -98.6% (active) | -60.6% (active) | -77% (active) | -98.2% (active) | -64.3% (active) |  | -59.1% (active) | -96.2% (active) | -57.6% (active) | -71.9% (active) | -93.6% (active) | 
14 | COc1cc(/C=C\C(=O)O)ccc1OCc1ccccc1 | 103% | 126% | 102% | 93.5% | 103% | 94.8% | 101% | 99.5% | 91% | 107% | 105% | 103% | 99.2% | 84.9% |  | 94.2% | 93.2% | 95.7% | 110% | 
15 | COc1cc2nc(-c3ccc(Cl)cc3)cc(OCCCN3CCCC3)c2cc1OC | 41.7% | 21.1% | 50% | 21.5% | 42.8% | 54.5% | -17% (active) | 42.6% | 31.7% | 20.4% | 23.8% | 8.25% (active) | 67.9% | 54.4% | 41.9% | -8.4% (active) | -66.1% (active) | -32.7% (active) | 63.7% | 
